The record followed here is PubChem BioAssay (NCATS).

The structures appear in SMILES notation. Where “and” joins values, the source holds several entries; their conditions need not be identical. Equal values may be shown once. Results filed as inconclusive are left out. Where a call stands in place of a potency, no number is given. Calls of active or inactive are those of the source. Calls follow the shape of the dose curve; as a rule, active = well fitted curve in the direction sought with a large enough effect; inconclusive = small, poorly fitted or top-dose-only effect, or another doubt; inactive = no such curve, though single readings can be large; an effect the other way counts as inactive or inconclusive.

Furin (Homo sapiens), sequence (P09958 whole entry, looked up): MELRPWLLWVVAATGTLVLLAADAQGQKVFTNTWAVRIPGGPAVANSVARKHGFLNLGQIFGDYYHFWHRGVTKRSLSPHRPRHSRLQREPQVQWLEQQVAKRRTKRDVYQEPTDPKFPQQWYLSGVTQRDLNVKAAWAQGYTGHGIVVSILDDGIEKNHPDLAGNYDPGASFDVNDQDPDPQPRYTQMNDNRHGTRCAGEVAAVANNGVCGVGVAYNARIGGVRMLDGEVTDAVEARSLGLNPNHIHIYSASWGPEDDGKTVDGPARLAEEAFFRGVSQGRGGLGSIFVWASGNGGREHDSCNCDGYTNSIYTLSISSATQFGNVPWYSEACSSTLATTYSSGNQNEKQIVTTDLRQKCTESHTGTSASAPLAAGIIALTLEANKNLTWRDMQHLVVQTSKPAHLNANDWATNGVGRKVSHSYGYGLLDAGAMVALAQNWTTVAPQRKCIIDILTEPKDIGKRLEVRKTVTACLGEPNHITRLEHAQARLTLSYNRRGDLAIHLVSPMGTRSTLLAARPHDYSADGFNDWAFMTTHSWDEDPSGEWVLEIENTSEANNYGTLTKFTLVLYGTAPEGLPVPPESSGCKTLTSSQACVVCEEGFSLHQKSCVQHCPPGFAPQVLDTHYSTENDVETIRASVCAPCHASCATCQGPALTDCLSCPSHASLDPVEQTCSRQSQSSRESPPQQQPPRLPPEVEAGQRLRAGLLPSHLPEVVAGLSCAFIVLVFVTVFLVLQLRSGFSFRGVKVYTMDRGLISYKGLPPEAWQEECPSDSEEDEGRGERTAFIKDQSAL

One assay has as its target Furin (Homo sapiens) (UniProt P09958). Briefly: Furin counterscreen qHTS for Zika virus inhibitors (AID 1347149). Also: nearly all actives have a fitted effect of over 70% in size. Also: potency is read from the fitted curve at half-maximal effect. Particulars: furin enzymatic counterscreen, fluorogenic substrate; series mostly up to 57.5 µM. The method, boiled down:
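Fluorogenic cleavage of BOC-RVRR-AMC (2 microM final, Km ~15 µM) was monitored (ex 340, em 450 nm) at 37C after 15 min RT preincubation of 5 nM furin with compounds in HEPES pH 7.0 buffer with CaCl2 and Triton X-100. Percent inhibition was fitted to a 4-parameter Hill curve.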
For the compound `O=C(O)c1cn(-c2ccc(F)cc2)c2cc(N3CCNCC3)c(F)cc2c1=O`, the Potency is 24.1 µM (active).

Take `O=c1c(O)c(-c2ccc(O)cc2O)oc2cc(O)cc(O)c12`: the Potency entry was “inactive”. On the same count and under the same terms, under `N[C@@H](Cc1cc(I)c(Oc2cc(I)c(O)c(I)c2)c(I)c1)C(=O)O` stands “inactive”; under `O=c1c(O)c(-c2cc(O)c(O)c(O)c2)oc2cc(O)cc(O)c12`, “inactive”.

In the case of `CN(C)C(=O)[C@H](O)[C@H](Cc1ccccc1)NC(=O)c1cc2cc(Cl)ccc2[nH]1`, the Potency result was “inactive”. Still for that read-out and setting: the result for `Cc1nc(-c2ccc(OCC(C)C)c(C#N)c2)sc1C(=O)O` reads 24.1 µM (active); that for `COc1cc2c(cc1OC)C1CC(=O)C(CC(C)C)CN1CC2` (stereo unspecified), 27.1 µM (active); that for `COc1c2occc2cc2ccc(=O)oc12`, “inactive”. The same measure, in the same setting: the result for `S=c1nc[nH]c2nc[nH]c12` reads “inactive”.

In a further assay the test system is Zika virus NS2B-NS3 protease (unlinked). In words: Optimization of GU AMC qHTS for Zika virus inhibitors: Unlinked NS2B-NS3 protease assay (AID 1347151). Also: nearly all actives have a fitted effect of over 80% in size. Also: potency is read from the fitted curve at half-maximal effect. As to conditions: recombinant ZIKV NS2B-NS3 protease, fluorogenic AMC substrate; series mostly up to 52.5 µM. In a few lines:
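Fluorescence gain (340/450 nm) over 15 min at room temperature, ~20% conversion, gave percent inhibition fitted to a 4-parameter Hill equation; enzyme was unlinked NS2B-NS3 (25 nM final), pH 8.0 Tris buffer.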
For orientation: In qHTS, concentration-response curves come from the screen itself.
As to `O=c1c(O)c(-c2ccc(O)cc2O)oc2cc(O)cc(O)c12`, the Potency was 11.9 µM (active). Still for that read-out and setting: under `O=C1NC(=O)C(c2ccccc2[N+](=O)[O-])=C1Nc1ccc(O)c(Cl)c1` stands “inactive”. The same measure, in the same setting: under `CCOC(=O)C1=C(O)C(=O)N(Cc2ccccc2)C1` stands “inactive”.

A further assay deals with Zika virus NS2B-NS3 protease (linked construct). In words: Confirmatory screen NINDS AMC qHTS for Zika virus inhibitors (AID 1347152). Also: nearly all actives have a fitted effect of over 70% in size. Also: potency is read from the fitted curve at half-maximal effect. As to conditions: Purified linked NS2B-NS3, AMC substrate fluorescence; series mostly up to 56.6 µM. In a few lines: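 IC50s from 4-parameter Hill fits of percent inhibition, based on AMC fluorescence gain (340/450 nm) over 15 min with 10 microM Bz-Nle-KRR-AMC. Enzyme: 1 nM linked NS2B-NS3 in Tris-HCl pH 8.0; 15-min compound preincubation.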
In the case of `Cc1c(OCC(F)(F)F)ccnc1CS(=O)c1nc2ccccc2[nH]1` (stereo unspecified), the Potency entry is “inactive”. Still for that read-out and setting: under `O=C(O)c1cn(-c2ccc(F)cc2)c2cc(N3CCNCC3)c(F)cc2c1=O` stands 24.1 µM (active) and 27.1 µM (active).

On to `COc1cc2c(cc1OC)C1CC(=O)C(CC(C)C)CN1CC2` (stereo unspecified), for which the Potency entry is “inactive”.

The subject of the next assay is Zika virus NS2B-NS3 protease (unlinked complex). In words: Confirmatory screen GU AMC qHTS for Zika virus inhibitors (AID 1347153). Also: nearly all actives have a fitted effect of over 70% in size. Particulars: Recombinant NS2B-NS3 protease, AMC substrate fluorescence; series mostly up to 57.1 µM. In a few lines:
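Fluorescence change (ex 340/em 450 nm) over 15 min, ~20% substrate conversion, normalized to no-inhibitor and no-enzyme controls, then Hill-fitted. Unlinked protease at 25 nM; AMC peptide 10 µM.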
With `Cc1c(OCC(F)(F)F)ccnc1CS(=O)c1nc2ccccc2[nH]1` (stereo unspecified), the Potency result is “inactive”.

With `CN(C)C(=O)[C@H](O)[C@H](Cc1ccccc1)NC(=O)c1cc2cc(Cl)ccc2[nH]1`, the Potency entry was “inactive”. On the same count and under the same terms, the result for `Cc1nc(-c2ccc(OCC(C)C)c(C#N)c2)sc1C(=O)O` reads “inactive”. The same measure, in the same setting: under `COc1cc2c(cc1OC)C1CC(=O)C(CC(C)C)CN1CC2` (stereo unspecified) stands “inactive”.

Another assay deals with Zika virus NS2B-NS3 protease. Briefly: Primary screen GU AMC qHTS for Zika virus inhibitors (AID 1347154). Also: nearly all actives have a fitted effect of over 70% in size. Also: potency is read from the fitted curve at half-maximal effect. As to conditions: Zika NS2B-NS3 unlinked protease, AMC fluorogenic substrate; series mostly up to 54.1 µM. The method, boiled down:
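Unlinked Zika NS2B hydrophilic domain–NS3 protease complex at 25 nM in 10 mM Tris-HCl pH 8.0, 0.01% Tween 20, with an AMC peptide substrate. Fluorescence change (340/450 nm) over 15 min at room temperature, normalized to controls, fitted to 4-parameter Hill.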
`Nc1nc(N)c(N=O)c(OCC2CCCCC2)n1`: the Potency result was “inactive”. For the compound `O=C(O)c1cccnc1Nc1cccc(C(F)(F)F)c1`, the Potency result is “inactive”.

As to `Cc1c(OCC(F)(F)F)ccnc1CS(=O)c1nc2ccccc2[nH]1` (stereo unspecified), the Potency entry is “inactive”. The same measure, in the same setting: under `O=C(c1ccccc1)c1ccc2n1CCC2C(=O)O` (stereo unspecified) stands “inactive”; under `Cc1cccc(-c2[nH]ncc2-c2ccc3ncccc3n2)n1`, “inactive”; under `CC(C)c1ccc2c(c1)c(SC(C)(C)C)c(CC(C)(C)C(=O)O)n2Cc1ccc(Cl)cc1`, “inactive”.

On to `C[C@@H](N)C1CCC(C(=O)Nc2ccncc2)CC1` (stereo partly specified), for which the Potency result was “inactive”. On the same count and under the same terms, under `CC(=O)N1CCN(c2ccc(OC[C@H]3CO[C@](Cn4ccnc4)(c4ccc(Cl)cc4Cl)O3)cc2)CC1` stands “inactive”; under `CC(=O)NC[C@H]1CN(c2ccc(N3CCOCC3)c(F)c2)C(=O)O1`, “inactive”. Same read-out and setting: under `N[C@@H](Cc1cc(I)c(Oc2cc(I)c(O)c(I)c2)c(I)c1)C(=O)O` stands “inactive”; under `COC(=O)N[C@H](C(=O)N[C@@H](Cc1ccccc1)[C@@H](O)CN(Cc1ccc(-c2ccccn2)cc1)NC(=O)[C@@H](NC(=O)OC)C(C)(C)C)C(C)(C)C`, “inactive”; under `O=c1ccc2ccc(O)c(O)c2o1`, “inactive”. On the same count and under the same terms, under `Cc1cc(O)c2c(c1)C(=O)c1cc(O)cc(O)c1C2=O` stands “inactive”; under `O=C1NC(=O)C(c2ccccc2[N+](=O)[O-])=C1Nc1ccc(O)c(Cl)c1`, “inactive”. Regarding `CCOC(=O)C(C)Oc1cccc2c(=O)n(CC(=O)Nc3ccc4c(c3)OCCO4)ccc12` (stereo unspecified), the Potency entry is “inactive”. Consider `O=c1c(O)c(-c2cc(O)c(O)c(O)c2)oc2cc(O)cc(O)c12`, for which the Potency was 9.61 µM (active). Same read-out and setting: under `Cc1cccc(CN2CCN(C(c3ccccc3)c3ccc(Cl)cc3)CC2)c1` (stereo unspecified) stands “inactive”. Still for that read-out and setting: under `CC(C)Oc1ccc2c(=O)c(-c3ccccc3)coc2c1` stands “inactive”; under `Cc1nc(-c2ccc(OCC(C)C)c(C#N)c2)sc1C(=O)O`, 21.5 µM (active); under `NNc1nncc2ccccc12`, “inactive”.

With `NCCCCNCCCN`, the Potency entry was “inactive”. On the same count and under the same terms, the result for `COc1cc2c(cc1OC)C1CC(=O)C(CC(C)C)CN1CC2` (stereo unspecified) reads “inactive”. On the same count and under the same terms, under `NC(=NCc1ccccc1)NC(=O)c1nc(Cl)c(N)nc1N` stands “inactive”. Still for that read-out and setting: under `CC1(C)NC(=O)N(c2ccc([N+](=O)[O-])c(C(F)(F)F)c2)C1=O` stands “inactive”.

For `COc1c2occc2cc2ccc(=O)oc12`, the Potency entry is “inactive”.

In the case of `S=c1nc[nH]c2nc[nH]c12`, the Potency entry was “inactive”. The same measure, in the same setting: the result for `Clc1ccc2c(N3CCN(CCCN4CCN(c5ccnc6cc(Cl)ccc56)CC4)CC3)ccnc2c1` reads “inactive”. Still for that read-out and setting: the result for `CC(=O)Nc1ccc(O)cc1` reads “inactive”; that for `CCOC(=O)C1=C[C@@H](OC(CC)CC)[C@H](NC(C)=O)[C@@H](N)C1`, “inactive”; that for `CNC[C@H](O)c1ccc(O)c(O)c1`, “inactive”.

As for `CC1Cc2ccccc2N1NC(=O)c1ccc(Cl)c(S(N)(=O)=O)c1` (stereo unspecified), the Potency result is “inactive”. Still for that read-out and setting: the result for `CCOC(=O)C1=C(O)C(=O)N(Cc2ccccc2)C1` reads “inactive”; that for `COc1ccccc1N1CCN(CCN(C(=O)C2CCCCC2)c2ccccn2)CC1`, “inactive”. Take `C[C@@H](c1ncncc1F)[C@](O)(Cn1cncn1)c1ccc(F)cc1F`: the Potency entry was “inactive”.

Test system in the next assay: not listed separately
Briefly: Confirmatory screen GU Rhodamine qHTS for Zika virus inhibitors qHTS (AID 1347157). As to conditions: purified enzyme assay, Rhodamine110 substrate fluorescence, 15 min. The method, boiled down: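 Buffer 10 mM Tris-HCl pH 8.0, 0.01% Tween 20. Unlinked protease 25 nM; compound preincubation 15 min, RT, protected from light. Substrate Rhod110, 1.5 microM; ~15% conversion in 15 min.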
For the compound `O=c1c(O)c(-c2ccc(O)cc2O)oc2cc(O)cc(O)c12`, the Potency is 20 µM (active). The same measure, in the same setting: under `N[C@@H](Cc1cc(I)c(Oc2cc(I)c(O)c(I)c2)c(I)c1)C(=O)O` stands 6.1 µM (active). The same measure, in the same setting: under `O=c1c(O)c(-c2cc(O)c(O)c(O)c2)oc2cc(O)cc(O)c12` stands 17.8 µM (active).
